Data as given in PubChem BioAssay (EPA / NIEHS).
Records with an inconclusive call do not appear. Activity calls are given as the source filed them. Rule for the calls, unless noted: active = hit-call score of the fitted dose curve at least 0.9, where 1 is the maximum; inactive = score below 0.9.

Columns and labels:
[1] = CCTE_Shafer_MEA_dev_firing_rate_mean: CCTE's Neural Network Formation Assay for Mean Firing Rate, Shafer Lab (AID 2284031);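 note: AUC of well mean spike rate recorded on DIV 5 7 9 and 12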
Summary of the method: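 Extracellular spike frequency, AUC over DIV 5–12 recordings, in rat cortical neuron MEA cultures dosed from plating; loss direction vs DMSO.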

[2] = CCTE_Shafer_MEA_dev_active_electrodes_number: CCTE's Neural Network Formation Assay for Number of Active Electrodes, Shafer Lab (AID 2284040; active = hit-call score of the fitted dose curve at least 0.9, where 1 is the maximum;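 note: potency for loss of active electrodes versus DMSO so lower counts are hits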)
Summary of the method: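 Developing rat cortical networks on MEAs, exposed DIV 0–12. Value is the AUC of active-electrode counts (≥5 spikes/min) from days 5, 7, 9, 12, relative to DMSO.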

[3] = CCTE_Shafer_MEA_dev_burst_rate: CCTE's Neural Network Formation Assay for Burst Rate, Shafer Lab (AID 2284042)
Summary of the method: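 Developmental network assay measuring how 12-day exposure of rat cortical neuron cultures alters bursting on extracellular MEA recordings. Values are AUC of well-mean burst rate across four recording days, relative to DMSO vehicle.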

[4] = CCTE_Shafer_MEA_dev_bursting_electrodes_number: CCTE's Neural Network Formation Assay for Number of Bursting Electrodes, Shafer Lab (AID 2284043; active = hit-call score of the fitted dose curve at least 0.9, where 1 is the maximum;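 note: potency is for loss of bursting electrodes relative to DMSO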)
Summary of the method: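 Number of electrodes reaching ≥1 burst every 2 min was recorded at DIV 5, 7, 9 and 12 and collapsed as trapezoidal area under the curve. Cultures were rat cortical neurons on MEA plates, dosed continuously from plating with medium and treatment refreshed on DIV 5 and 9.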

[5] = CCTE_Shafer_MEA_dev_burst_duration_mean: CCTE's Neural Network Formation Assay for Mean Burst Duration, Shafer Lab (AID 2284045)
Summary of the method: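 Mean single-electrode burst duration (first to last spike), averaged over bursting electrodes per well, then integrated as area-under-curve across recordings at days 5, 7, 9 and 12. Rat cortical cultures on MEAs, compound present from plating, refreshed at feeds.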

[6] = CCTE_Shafer_MEA_dev_inter_network_spike_interval_mean: CCTE's Neural Network Formation Assay for Mean Inter-network Spike Interval, Shafer Lab (AID 2284047)
Summary of the method: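 Compound was given at plating to primary rat cortical neurons and renewed with full medium changes on DIV 5 and 9. Extracellular activity was recorded on days 5, 7, 9, 12; AUC values were fitted for loss relative to DMSO control.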

[7] = CCTE_Shafer_MEA_dev_network_spike_number: CCTE's Neural Network Formation Assay for Number of Network Spikes, Shafer Lab (AID 2284048);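 note: synchronized bursts across electrodes counted on days 5 7 9 12 and integrated as AUC; fit as a loss of signal meaning fewer network spikes than DMSO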
Summary of the method: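 Number of network spikes (coordinated firing across electrodes) recorded on days 5, 7, 9 and 12 and summarised as area under the curve. Rat cortical cultures on MEA, continuous compound exposure with full medium/treatment exchange at DIV 5 and 9.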

[8] = CCTE_Shafer_MEA_dev_network_spike_peak: CCTE's Neural Network Formation Assay for Mean Number of Electrodes in Network Spike, Shafer Lab (AID 2284049);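 note: fitted for loss of signal meaning fewer electrodes in network spikes than DMSO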
Summary of the method: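 Rat cortical primary culture, 1.5 x 10^5 cells/well, 48-well MEA (16 electrodes/well). Dosing day 0 through DIV 12, full media/compound exchange DIV 5, 9. AxIS adaptive spike detection; AUC over days 5/7/9/12; loss-of-signal vs DMSO.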

[9] = CCTE_Shafer_MEA_dev_spike_duration_mean: CCTE's Neural Network Formation Assay for Mean Spike Duration, Shafer Lab (AID 2284051);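 note: mean network spike duration pooled as area under curve over DIV 5 to 12 recordings; potency for a decrease in mean network spike duration versus DMSO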
Summary of the method: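 With DMSO as baseline, loss of mean network spike duration was scored from extracellular recordings of rat cortical neurons on MEA plates. Exposure spanned plating to DIV 12; the four recording days were collapsed into one AUC value.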

[10] = CCTE_Shafer_MEA_dev_network_spike_duration_std: CCTE's Neural Network Formation Assay for Standard Deviation of Network Spike Duration, Shafer Lab (AID 2284052);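 note: hits are decreases in network spike duration SD versus DMSO vehicle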
Summary of the method: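 Developing networks of rat cortical neurons were exposed over twelve days in vitro on 48-well MEA plates. Trapezoidal AUC of recordings (DIV 5–12) was analysed for signal loss relative to DMSO vehicle.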

[11] = CCTE_Shafer_MEA_dev_per_network_spike_spike_number_mean: CCTE's Neural Network Formation Assay for Mean Number of Spikes in a Network Spike, Shafer Lab (AID 2284053);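 note: fitted as decrease in spikes per network spike relative to DMSO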
Summary of the method: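 First, rat cortical cells (1.5 x 10^5/well) were seeded onto MEA wells; second, dosing began at plating and was refreshed on DIV 5 and 9; finally, network-spike spike counts across DIV 5–12 were summarized as AUC.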

[12] = CCTE_Shafer_MEA_dev_per_network_spike_spike_percent: CCTE's Neural Network Formation Assay for Percent of Spikes in a Network Spike, Shafer Lab (AID 2284054)
Summary of the method: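 Metric: fraction of spikes falling in a 0.05 s window at network-spike peaks. Recordings were made on days 5, 7, 9 and 12 and collapsed by trapezoidal AUC. Cultures were rat cortical neurons on MEA plates, dosed continuously from plating, re-dosed at media changes.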

[13] = UKN5_HCS_SBAD2_cell_viability: Viability Assessment in the University of Konstanz (UKN) Leist Lab Neurite Outgrowth Assay in human iPSC-derived immature Dorsal Root Ganglia Neurons (UKN5) (AID 2284056)
Summary of the method: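 iPSC-derived immature peripheral neurons (SBAD2) seeded on Matrigel with CHIR99021, SU5402 and DAPT, dosed 1 h later for 24 h. Viability from Hoechst H-33342 and calcein-AM live staining, high-content imaging; bidirectional fit versus DMSO.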

[14] = CCTE_Shafer_MEA_dev_LDH: CCTE's Lactate Dehydrogenase Assay for Cytotoxicity in the Neural Network Formation Assay, Shafer Lab (AID 2284068; active = hit-call score of the fitted dose curve at least 0.9, where 1 is the maximum;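 note: exposure for twelve days from plating with re-dosing on DIV 5 and 9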)
Summary of the method: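 Developing rat cortical networks on MEA plates are exposed to compound for 12 days from plating. LDH activity is measured spectrophotometrically, with DMSO as baseline.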

[15] = UKN5_HCS_SBAD2_neurite_outgrowth: University of Konstanz (UKN) Leist Lab Neurite Outgrowth Assay in human iPSC-derived immature Dorsal Root Ganglia Neurons (UKN5) (AID 2284070); conditions: actives raise or lower the signal
Summary of the method: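 Neurite outgrowth is quantified as calcein-AM-labelled neurite area in human iPSC-derived peripheral neurons treated for 24 h, starting 1 h after plating in medium with CHIR99021 (1.5 uM), SU5402 (5 uM) and DAPT (5 uM).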

[16] = CCTE_Shafer_MEA_dev_AB: CCTE's Alamar Blue Assay for Cytotoxicity in the Neural Network Formation Assay, Shafer Lab (AID 2284083; active = hit-call score of the fitted dose curve at least 0.9, where 1 is the maximum;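 note: resazurin reduction fluorescence as viability of cultured neurons; twelve days of exposure from plating with re-dosing on DIV 5 and 9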)
Summary of the method: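 Cytotoxicity companion to the developmental MEA: primary rat cortical neurons, 12-day exposure starting day 0, compound refreshed DIV 5 and 9; resazurin fluorescence, fitted against DMSO vehicle.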

[17] = CCTE_Shafer_MEA_dev_mutual_information_norm: CCTE's Neural Network Formation Assay for Mutual Information Normalization, Shafer Lab (AID 2284091)
Summary of the method: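 Shared information across electrodes, tracked on days 5, 7, 9 and 12 of network development and collapsed as trapezoidal area under the curve. Rat cortical cultures were treated continuously from plating, with treatment renewed at feeds on DIV 5 and 9; DMSO baseline, negative-direction fit.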

[18] = CCTE_Shafer_MEA_dev_correlation_coefficient_mean: CCTE's Neural Network Formation Assay for Mean Correlation Coefficient, Shafer Lab (AID 2284093);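 note: well mean pairwise spike train correlation integrated as AUC over recording days 5 to 12; potency fitted for loss of correlation relative to DMSO vehicle wells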
Summary of the method: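 Extracellular firing from rat cortical networks on 48-well MEAs, DMSO-referenced, negative fitting direction. Compound present from plating to DIV12; mean pairwise correlation per well integrated over DIV5–12 recordings by trapezoidal AUC.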

[19] = UKN2_HCS_IMR90_neural_migration: University of Konstanz (UKN) Leist Lab Neural Crest Cell Migration Assay in human induced IMR90 Pluripotent Stem Cells (UKN2) (AID 2284204); conditions: actives raise or lower the signal
Summary of the method: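 High-content imaging of calcein-AM and Hoechst stained cells quantifies migration into a stopper-defined gap after 24 h compound exposure. Neural crest cells from IMR90 iPSC migrated 24 h in EGF/FGF N2-S medium before dosing; DMSO baseline.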

[20] = UKN4_HCS_LUHMES_neurite_outgrowth: University of Konstanz (UKN) Leist Lab Neurite Outgrowth Assay in human LUHMES cells (UKN4) (AID 2284206); conditions: actives raise or lower the signal
Summary of the method: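 Neurite area in dopaminergic-model LUHMES neurons is measured by high-content imaging of calcein-AM after 24 h treatment starting shortly after day-2 replating; Hoechst staining tracks viability.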

[21] = IUF_NPC1b_proliferation_BrdU_72hr: Leibniz Research Institute for Environmental Medicine (IUF) 72-hour Neural Progenitor Cell Bromodeoxyuridine (BrdU) Proliferation Assay (NPC1b) (AID 2284207)
Summary of the method: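 Human fetal cortex-derived (GW 16-19) neural progenitor spheres, 0.25-0.35 mm, one per well in EGF/FGF proliferation medium, exposed to compound for 72 h at 37C, pH 7.2-7.6. BrdU incorporation over the final 16 h read by luminescence ELISA, relative to DMSO.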

Measured: AC50

CC(=O)[O-].CC(=O)[O-].O.O.O.[Pb+2]
active: [2] 22.3 µM | [4] 18.5 µM | [7] 2.98 µM | [8] 12.5 µM | [9] 22.2 µM | [11] 20.2 µM | [12] 15 µM | [13] 17.7 µM | [14] 23.7 µM | [16] 24 µM | [18] 19.7 µM | [19] 32.8 µM
inactive: [1] | [3] | [5] | [6] | [10] | [15] | [17] | [20] | [21]
